# Test results from PubChem BioAssay (Tox21).
# Several values for one entry are separate records, joined by “and”; a condition that tells them apart may be missing. Equal entries are not always repeated. Records with an inconclusive call do not appear. A number with no mark means an inactive call. Activity calls are given as the source filed them. The call rests on the fitted dose curve; in most records, active means well fitted cell-killing curve with a large enough effect in the repeat runs; inconclusive means weak or mixed curves, or effect the other way; inactive means flat fitted curve, though single readings scatter.
# Experiment: Caspase-3/7 induction in HepG2 cells by small molecules, qHTS cell viability counter screen (AID 1346981); further: nearly all actives have a fitted effect of over 30% in size
# Conditions: CellTiter-Fluor fluorescence, 17 h; series mostly up to 92.4 µM; activity change, negative = cytotoxicity: at the top concentration
# From the text: U.S. Tox21 Program National Center for Advancing Translational Sciences [NCATS] NIH Chemical Genomics Center [NCGC] U.S. Environmental Protection Agency [EPA] National Institutes of Environmental Health Sciences [NIEHS] National Toxicology Program [NTP] U.S. Food and Drug Administration [FDA] Tox21 Assay Overview: Apoptosis is a process of programmed cell death and plays a central role in the development of multicellular organisms. It is a highly regulated process and induces cell death by activating caspases, which are the members of cysteine aspartic acid-specific protease (caspase) family. Caspases involved in apoptosis are classified by their mechanism of action as initiator caspases (caspase-2, -8, -9 and -10) and executioner caspases (caspase-3, -6, and -7). Inhibition of apoptosis results in number of cancers, autoimmune diseases, inflammatory diseases and viral infection. To identify small molecule compounds that induce apoptosis, a homogeneous, luminescent Caspase-Glo 3/7 assay was used. Wild type HepG2 cells were used to screen Tox21 libraries for identifying caspase-3/7 activity inducers. Also cytotoxicity of the compounds was tested in parallel by measuring the cell viability using CellTiter-Fluor assay system in the same wells.
# Tox21 Assay Protocol Summary: HepG2 cells were dispensed at 2,000 per well in 5uL of culture medium into white solid bottom 1536-well plates (Corning Life Sciences, Corning, NY) using a Multidrop Combi (Thermo Scientific, Waltham, MA) dispenser. The assay plates were incubated at 37 C and 5% CO2 for 5hr, and then 23nL of compounds dissolved in DMSO and positive control were transferred using a Pintool station ([…], San Diego, CA). The assay plates were incubated at 37C and 5% CO2 for 17hr. For cytotoxicity read, after 16hr incubation at 37C, 1uL CellTiter-Fluor reagent (Promega Corporation, Madison, WI) was added to each well of the assay plates using Flying Reagent Dispenser (FRD, Aurora Discovery, San Diego, CA). After 1hr incubation at 37C and 5% CO2, the fluorescence signal was quantified using a ViewLux plate reader (PerkinElmer, Shelton, CT).
# On the % scale 0 is the no-effect control and ±100 the full control effect; potency means the concentration at half of the fitted maximal effect.
Compound,"activity change, negative = cytotoxicity",Potency
BrCBr,2.31%,
CCOC(=O)CC(=O)CCl,-0.0009%,
CCOc1cc(C(C)(C)C)ccc1C1COC(c2c(F)cccc2F)=N1 (stereo not given),-2.89% [at 42.5 µM],
CCC(C)(C)C(=O)OC1=C(c2ccc(Cl)cc2Cl)C(=O)OC12CCCCC2,2.29%,
CC(C)OC(=O)C(O)(c1ccc(Cl)cc1)c1ccc(Cl)cc1,-4.39%,
O=c1oc2ccccc2c(O)c1Cc1c(O)c2ccccc2oc1=O,6.7% [at 42.5 µM],
N#CNC#N,-4.21%,
CCCCCCCCCCCCCCCC[N+](C)(C)C,,68.6 µM (active)
CCCN(CC)CC1COC2(CCC(C(C)(C)C)CC2)O1 (stereo not given),0.531%,
CCN,9.5%,
Oc1ccc(I)cc1,7.15%,
COP(N)(=S)OC,-0.298%,
COP(=S)(OC)Oc1cc(Cl)c(Br)cc1Cl,-12.6%,
CCc1ccccc1C,-9.32%,
C[C@@H](Oc1ccc(Cl)cc1Cl)C(=O)O,8.99%,
Cn1cc(C2=C(c3cn(C4CCN(Cc5ccccn5)CC4)c4ccccc34)C(=O)NC2=O)c2ccccc21,,10.6 µM (active)
Clc1ccc(-c2ccccc2)cc1,-14.5%,
O=[N+]([O-])c1cc(Cl)ccc1Cl,6.18%,
S=C=Nc1cccc2ccccc12,,60.5 µM (active)
FC(Cl)(Cl)Cl,8.12%,

Compound,"activity change, negative = cytotoxicity",Potency
N#CSCSC#N,,62.5 µM (active) and 67.9 µM (active)
c1ccc2c(c1)[nH]c1cnccc12,-0.0983%,
N#CC(Cl)Cl,9.11%,
[Cl][Sn]([c]1ccccc1)([c]1ccccc1)[c]1ccccc1,,5.8 µM (active)
C[C@H]1O[C@@H](O[C@H]2[C@@H](O)C[C@H](O[C@H]3[C@@H](O)C[C@H](O[C@H]4CC[C@@]5(C)[C@H](CC[C@@H]6[C@@H]5CC[C@]5(C)[C@@H](C7=CC(=O)OC7)CC[C@]65O)C4)O[C@@H]3C)O[C@@H]2C)C[C@H](O)[C@@H]1O,-6.46% [at 42.5 µM],
CC(C)CCCCCCCOP(=O)(Oc1ccccc1)Oc1ccccc1,-1.34%,
CCCCCCCCCCCCCCC(Br)C(=O)O (stereo not given),1.05%,
C=CCOC(N)=O,2.43%,
Oc1ccc(C2(c3ccc(O)cc3)CCCCC2)cc1,,51.6 µM (active)
OC(Cc1ccccc1Cl)(Cn1cncn1)C1(Cl)CC1 (stereo not given),-1.5%,
Clc1ccc(Oc2ccccc2)cc1,0.171%,
COc1ccc(OC)c(C=O)c1,5.22%,
Clc1ccc(C(Cl)(Cl)Cl)c(Cl)c1,3.7%,
O=C(CBr)c1ccc(O)cc1,10.2%,
Cc1ccc(C(=O)Cl)cc1,11.3%,
NNC(=O)c1ccccc1,7.22%,
CCC(C)c1cc(C(C)(C)C)cc(-n2nc3ccccc3n2)c1O (stereo not given),-0.797% [at 42.5 µM],
ClCc1ccccc1CCl,-0.718%,
Fc1ccc(Oc2ccnc3cc(Cl)cc(Cl)c23)cc1,-0.23%,
N#Cc1ccc(O)cc1,4.95%,
